According to PubChem BioAssay AID588849 (Broad Institute, 2011):
Potency and affinity values are given separately. Calls of active or inactive are those of the source. The rule behind the calls is not given here.

Molecular target: CAAX prenyl protease 2 (Homo sapiens) (UniProt Q9Y256)
Experiment: human Rce1 protease inhibitors, dose response, biochemical, yeast membranes, quenched-peptide fluorescence, cherry-pick (AID 588849)
Settings: yeast membrane fractions expressing human Rce1, quenched-peptide fluorescence, 4 h; series mostly up to 10 µM; activity change, negative = inhibition: at the top concentration

Sequence of CAAX prenyl protease 2 (Homo sapiens) (Q9Y256 whole entry, looked up): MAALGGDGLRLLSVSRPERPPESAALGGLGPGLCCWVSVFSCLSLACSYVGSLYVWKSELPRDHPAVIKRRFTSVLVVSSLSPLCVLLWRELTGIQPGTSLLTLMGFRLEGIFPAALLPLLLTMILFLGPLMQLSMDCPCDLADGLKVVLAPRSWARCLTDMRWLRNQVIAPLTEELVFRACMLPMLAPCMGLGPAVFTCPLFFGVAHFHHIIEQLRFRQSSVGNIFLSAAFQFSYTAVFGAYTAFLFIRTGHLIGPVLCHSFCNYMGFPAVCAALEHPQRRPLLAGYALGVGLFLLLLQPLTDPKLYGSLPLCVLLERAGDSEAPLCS

| SMILES | activity change, negative = inhibition |
| --- | --- |
| O=C(O)CCCC[C@@H]1SC[C@@H]2NC(=O)N[C@@H]21 | 26.2% (inactive) |
| CC1CCc2c(sc(NC(=O)COC(=O)c3ccccc3NCc3ccco3)c2C#N)C1 (configuration not stated) | 51.9% (inactive) |
| COc1ccc(OC)c(Cc2nnc(CCC(=O)N3CCN(C4CCCC4)CC3)o2)c1 | -17.8% (inactive) |
| CCOc1ccc(C2C(C(=O)OC)=CN(C(C)c3ccccc3)C=C2C(=O)OC)cc1 (configuration not stated) | -3.39% (inactive) |
| Cc1ccc(-c2c(C(=O)N/N=C/c3cccc(Cl)c3)nnn2-c2nonc2N)cc1 | 4.75% (inactive) |
| CCCCCCCCCC[N+](C)(C)CC/C=C1/c2ccccc2Sc2ccc(Cl)cc21 | -7.78% [at 3.5 µM] (inactive) |
| COc1cc(-c2nc3ccccn3c2/N=C/c2ccccc2)ccc1O | -12.4% (inactive) |
| CC(=O)Oc1ccc(C(=O)Nc2ccc(S(=O)(=O)NCC3CCCO3)cc2)cc1 (configuration not stated) | -7.42% (inactive) |
| CS(=O)(=O)Nc1ccccc1C(=O)NC1CC2CCC1C2 (configuration not stated) | -5.81% (inactive) |
| CC(=O)c1c(C)[nH]c(C(=O)OCc2ccc(Br)cc2)c1C | 6% (inactive) |
| CCN(Cc1ccccc1)S(=O)(=O)c1ccc(C(=O)N(CCCN(C)C)c2nc3cc(C)cc(C)c3s2)cc1 | -14.8% (inactive) |
| COc1ccc(-n2c(SCc3ccc([N+](=O)[O-])cc3)nnc2-c2ccc(C)cc2)cc1 | -12.3% (inactive) |
| COc1cc2c(cc1OC)C(C)N(C(=O)CCNC(=O)c1ccccc1)CC2 (configuration not stated) | -20% (inactive) |
| COc1ccc(Cl)cc1C(=O)Nc1ccc2c(c1)OCO2 | -7.6% (inactive) |
| O=C(CSc1nc2ccccc2s1)N1N=C(c2cccs2)CC1c1ccc(F)cc1 (configuration not stated) | -15.8% (inactive) |
| CCN(CC)CCNC(=O)CSc1c2c(nc3cc(Cl)ccc13)CCCC2 | -6.64% (inactive) |
| Cc1ccc(-c2cc(C)nc3nc(N)nn23)cc1 | 8.97% (inactive) |
